Among the test systems are HCT-15 colon; HT29 colon; SNB-75 CNS; SNB-19 CNS; U251 CNS; PC-3 prostate; SK-MEL-5 melanoma; UACC-62 melanoma; LOX IMVI melanoma; SK-MEL-28 melanoma; SK-MEL-2 melanoma; EKVX NSCLC; SN12C renal; UO-31 renal; TK-10 renal; ACHN renal; CAKI-1 renal; A498 renal; CCRF-CEM leukemia; MOLT-4 leukemia.
Common to all, as to assay: NCI-60 one-dose screen, 48 h (100 = growth as untreated, 0 = no growth, -100 = all killed)
What all share (details): 10 µM unless noted

This is part of a sample that, as a whole, favours compounds with a hit. Of some 83,000 tested, about 20% had one in any assay.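 Step 1: grow cells in 96-well plates. Step 2: add test compound at a single concentration. Step 3: incubate 48 h. Step 4: record percent growth.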 Unmarked numbers belong to inactive results. Calls of active or inactive are those of the source. The calls were made as follows: active = growth percent below 10; inactive = the rest.

For `O=C(NCCNc1nccc(Nc2ccc(S(=O)(=O)Nc3ccccn3)cc2)n1)c1cccc([N+](=O)[O-])c1`, the growth with HCT-15 colon is 105%; in the assay with HT29 colon it was 90.6%; with SNB-75 CNS, 93.5%; in the assay with SNB-19 CNS, 112%; in the assay on U251 CNS it was 97.6%; with PC-3 prostate, 94.2%. In addition, the growth was 103% in the assay on SK-MEL-5 melanoma; 100% with UACC-62 melanoma; 101% in the assay on LOX IMVI melanoma; 107% with SK-MEL-28 melanoma; 101% with SK-MEL-2 melanoma; 98.6% in the assay on EKVX NSCLC. Besides, the growth is 99.9% in the assay on SN12C renal; 82.5% in the assay on UO-31 renal; 100% in the assay on TK-10 renal; 102% in the assay with ACHN renal; 93.6% in the assay on CAKI-1 renal; 83.6% in the assay with A498 renal. The growth in the assay with CCRF-CEM leukemia was 101%.

Regarding `O=C(Nc1ccccc1)Nc1ncnc2c1ncn2-c1ccc(Cl)cc1`, the growth with HCT-15 colon was 79%; in the assay with HT29 colon, 80.4%; with SNB-75 CNS, 44.3%; with SNB-19 CNS, 97.1%; in the assay on U251 CNS, 77.6%; in the assay with PC-3 prostate it was 104%. The growth in the assay with SK-MEL-5 melanoma is 94.9%; with UACC-62 melanoma, 89.3%; in the assay on LOX IMVI melanoma, 91.9%; in the assay on SK-MEL-28 melanoma, 95.5%; in the assay with SK-MEL-2 melanoma, 107%; in the assay on EKVX NSCLC, 86.7%. The growth was 63.1% with SN12C renal; 70.3% in the assay with UO-31 renal; 58.9% with TK-10 renal; 69.5% in the assay with ACHN renal; 93.9% in the assay with CAKI-1 renal; 91% in the assay with A498 renal. Moreover, in the assay with CCRF-CEM leukemia, the growth was 94.2%.

Consider `Cc1ccc(-c2nc([P+](c3ccccc3)(c3ccccc3)c3ccccc3)c(S(=O)(=O)c3ccc(C)cc3)o2)cc1`, for which the growth with HCT-15 colon was 4.17% (active); in the assay with HT29 colon, 0% (active); in the assay with SNB-75 CNS it was -11.3% (active); with SNB-19 CNS, 53.5%; in the assay on U251 CNS it was 3.23% (active); in the assay on PC-3 prostate, 11.2%. For the same molecule, the growth with SK-MEL-5 melanoma is 48.7%; with UACC-62 melanoma, 26.1%; with LOX IMVI melanoma, -31.7% (active); with SK-MEL-28 melanoma, 24.6%; with SK-MEL-2 melanoma, 22.1%; with EKVX NSCLC, 22.6%. For the same molecule, the growth is 3.91% (active) in the assay with SN12C renal; 14.9% with UO-31 renal; 2.83% (active) in the assay on TK-10 renal; -13.4% (active) in the assay on ACHN renal; 5.62% (active) with CAKI-1 renal; -0.861% (active) with A498 renal. For the same molecule, the growth in the assay with CCRF-CEM leukemia was -6.52% (active).

Turning to `CCCNC(=O)Nc1ccc2cc3ccc(NC(=O)NCCC)cc3nc2c1`, the growth is 94.5% in the assay with HCT-15 colon; 98.5% in the assay with HT29 colon; 71.7% in the assay on SNB-75 CNS; 68.1% with SNB-19 CNS; 61.2% with U251 CNS; 81.5% in the assay on PC-3 prostate. Besides, the growth with SK-MEL-5 melanoma is 81.8%; with UACC-62 melanoma, 91.5%; with LOX IMVI melanoma, 72.2%; with SK-MEL-28 melanoma, 81.9%; in the assay on SK-MEL-2 melanoma it was 84.7%; with EKVX NSCLC, 97.8%. Besides, the growth with SN12C renal is 94.5%; in the assay with UO-31 renal it was 76.1%; in the assay on TK-10 renal it was 115%; in the assay with ACHN renal it was 78.1%; with CAKI-1 renal, 104%; with A498 renal, 71.4%.

For the molecule `N#CC1=C(N)Oc2c(c(=O)[nH]c3ccc(Cl)cc23)C12C(=O)c1ccccc1C2=O`, the growth in the assay on HCT-15 colon was 98.6%; with HT29 colon it was 108%; with SNB-75 CNS it was 76.5%; in the assay on SNB-19 CNS it was 91.6%; with U251 CNS, 99.4%; with PC-3 prostate it was 91.6%. Besides, the growth in the assay with SK-MEL-5 melanoma is 95.9%; in the assay on UACC-62 melanoma it was 89.4%; in the assay with LOX IMVI melanoma, 99.6%; with SK-MEL-28 melanoma, 104%; with SK-MEL-2 melanoma it was 115%; with EKVX NSCLC it was 95.2%. Also, the growth in the assay with SN12C renal was 94.8%; with UO-31 renal, 70.2%; with TK-10 renal it was 129%; with ACHN renal, 95.1%; with CAKI-1 renal it was 80.5%; in the assay on A498 renal it was 88%. For the same molecule, the growth in the assay with CCRF-CEM leukemia is 107%; with MOLT-4 leukemia, 116%.

For `O=C1/C(=C/c2ccccc2O)CC/C1=C\c1ccccc1O`, the growth in the assay with HCT-15 colon was 35.1%; in the assay with HT29 colon, 99.6%; in the assay on SNB-75 CNS, 77.2%; in the assay on SNB-19 CNS, 31.3%; in the assay on U251 CNS, 69.1%; in the assay with PC-3 prostate it was 8.94% (active). Also, the growth in the assay with SK-MEL-5 melanoma was 77.9%; with UACC-62 melanoma it was 36.6%; with LOX IMVI melanoma, 45.9%; with SK-MEL-28 melanoma, 96.8%; in the assay on SK-MEL-2 melanoma, 105%; in the assay on EKVX NSCLC it was 56.9%. For the same molecule, the growth with SN12C renal was 27.7%; in the assay with UO-31 renal it was 46.4%; in the assay on TK-10 renal, 160%; with ACHN renal it was 70.2%; in the assay with CAKI-1 renal, 92.4%; in the assay on A498 renal, 108%. Besides, the growth in the assay on CCRF-CEM leukemia is 1.74% (active).

With `CCN(CC)CC(O)COc1c(Br)c(Br)c(Br)c2c1OC(C)(C)C2` (stereo not drawn), the growth in the assay with HCT-15 colon was 97.3%; with HT29 colon it was 18.9%; in the assay on SNB-75 CNS it was 91.3%; in the assay with SNB-19 CNS, 73.4%; in the assay on U251 CNS it was 85.6%; with PC-3 prostate, 78.1%. Also, the growth with SK-MEL-5 melanoma was -78.9% (active); in the assay on UACC-62 melanoma, -43.7% (active); in the assay with LOX IMVI melanoma, 52.9%; in the assay with SK-MEL-28 melanoma it was 64%; with SK-MEL-2 melanoma, 338%; in the assay with EKVX NSCLC it was 105%. Besides, the growth with SN12C renal was 79.4%; in the assay on UO-31 renal, 91.2%; in the assay on TK-10 renal it was 58.4%; with ACHN renal, 97.9%; with CAKI-1 renal it was 17.6%; in the assay with A498 renal it was -86.9% (active). Moreover, the growth in the assay on CCRF-CEM leukemia was 45.8%.

Take `COc1ccc(Nc2nnc(-c3ccc(OC)c(OC)c3)o2)cc1`: the growth in the assay with HCT-15 colon is 80.3%; with HT29 colon, 90.9%; in the assay on SNB-75 CNS, 97.5%; in the assay on SNB-19 CNS, 97.5%; in the assay on U251 CNS it was 93%; in the assay with PC-3 prostate it was 70.7%. Also, the growth in the assay with SK-MEL-5 melanoma was 89%; in the assay on UACC-62 melanoma, 90.2%; in the assay with LOX IMVI melanoma it was 59.2%; with SK-MEL-28 melanoma, 106%; in the assay with SK-MEL-2 melanoma, 90.5%; in the assay on EKVX NSCLC it was 89.8%. In addition, the growth with SN12C renal is 97.8%; in the assay on UO-31 renal, 55.3%; with TK-10 renal it was 114%; in the assay on ACHN renal it was 82.8%; in the assay with CAKI-1 renal it was 89%; with A498 renal, 94.8%. Further, the growth in the assay with CCRF-CEM leukemia is 86.8%; with MOLT-4 leukemia, 91.3%.

For the origin of these results see PubChem BioAssay (NCI).
